According to PMC7862700, “An all-to-all approach to the identification of sequence-specific readers for epigenetic DNA modifications on cytosine”:

What was measured:
Assay in all cases: DAPPL (digital affinity profiling via proximity ligation, sequencing); 10 mM Tris-HCl pH 7.5, 50 mM NaCl, 1 mM DTT, 4% glycerol, room temperature, 30 min; GST-TFs on glutathione beads, 16-mer random dsDNA library, 0.1% formaldehyde crosslink after washing; high values mean tight binding
[1] = molecular target: T1, FEV (Homo sapiens, UniProt Q99581 1-238); conditions: protein: recombinant; tags: N-terminal GST; dsDNA, one strand shown
T1 sequence: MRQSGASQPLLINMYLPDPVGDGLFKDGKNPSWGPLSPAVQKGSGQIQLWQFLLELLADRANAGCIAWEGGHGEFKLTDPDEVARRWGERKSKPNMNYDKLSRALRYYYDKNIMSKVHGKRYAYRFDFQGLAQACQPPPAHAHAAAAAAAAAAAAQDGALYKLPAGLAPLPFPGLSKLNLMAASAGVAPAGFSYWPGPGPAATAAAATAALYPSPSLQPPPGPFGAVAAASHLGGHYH
Summary of the method: (§1)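 The binding signal reported is, for every hexamer, its read frequency for a factor over its read frequency for the tag-only sample. Reads came from pools of yeast-expressed, GST-fused human transcription factors on glutathione beads, barcoded with DNA and mixed with that sample, which were incubated with 200 nmole of a random double-stranded 16-mer DNA library in Tris/NaCl/DTT/glycerol buffer at room temperature for 30 min. After washing, the pools were crosslinked with 0.1% formaldehyde, proximity-ligated with BsaI/T4 ligase for 1 h at 37 °C, PCR-amplified and sequenced on an Illumina NextSeq500.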

[2] = molecular target: ETV5 (Homo sapiens, UniProt P41161 1-510); conditions: protein: recombinant; tags: N-terminal GST; dsDNA, one strand shown
Summary of the method: as §1

[3] = molecular target: HSF1 (Homo sapiens, UniProt Q00613 1-529); conditions: protein: recombinant; tags: N-terminal GST; chain copies: 3; dsDNA, one strand shown
Summary of the method: as §1

[4] = molecular target: T2, SPIC (Homo sapiens, UniProt Q8N5J4 1-248); conditions: protein: recombinant; tags: N-terminal GST; dsDNA, one strand shown
T2 sequence: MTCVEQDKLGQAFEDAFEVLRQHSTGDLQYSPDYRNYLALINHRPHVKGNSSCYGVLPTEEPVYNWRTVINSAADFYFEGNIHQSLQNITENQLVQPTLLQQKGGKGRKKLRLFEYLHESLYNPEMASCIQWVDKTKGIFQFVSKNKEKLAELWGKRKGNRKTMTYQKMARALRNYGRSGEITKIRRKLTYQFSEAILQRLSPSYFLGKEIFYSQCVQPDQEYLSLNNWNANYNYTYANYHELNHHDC
Summary of the method: as §1

[5] = molecular target: ELF4 (Homo sapiens, UniProt Q99607 1-663); conditions: protein: recombinant; tags: N-terminal GST; dsDNA, one strand shown
Summary of the method: as §1

[6] = molecular target: T3, ELK4 (Homo sapiens, UniProt P28324-2 1-405); conditions: protein: recombinant; tags: N-terminal GST; dsDNA, one strand shown
T3 sequence: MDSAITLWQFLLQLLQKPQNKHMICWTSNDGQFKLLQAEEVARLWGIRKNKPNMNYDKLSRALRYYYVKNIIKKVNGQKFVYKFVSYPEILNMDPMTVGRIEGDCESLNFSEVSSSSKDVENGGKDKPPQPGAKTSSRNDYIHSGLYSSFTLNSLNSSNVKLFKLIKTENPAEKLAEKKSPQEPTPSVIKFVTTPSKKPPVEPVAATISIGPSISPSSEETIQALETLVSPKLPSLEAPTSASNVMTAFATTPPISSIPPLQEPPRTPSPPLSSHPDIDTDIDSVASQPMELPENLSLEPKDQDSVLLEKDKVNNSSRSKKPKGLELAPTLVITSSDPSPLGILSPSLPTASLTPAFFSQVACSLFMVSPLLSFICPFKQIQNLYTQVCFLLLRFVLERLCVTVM
Summary of the method: as §1

[7] = molecular target: T4, ETV2 (Homo sapiens, UniProt O00321 1-342); conditions: protein: recombinant; tags: N-terminal GST; dsDNA, one strand shown
T4 sequence: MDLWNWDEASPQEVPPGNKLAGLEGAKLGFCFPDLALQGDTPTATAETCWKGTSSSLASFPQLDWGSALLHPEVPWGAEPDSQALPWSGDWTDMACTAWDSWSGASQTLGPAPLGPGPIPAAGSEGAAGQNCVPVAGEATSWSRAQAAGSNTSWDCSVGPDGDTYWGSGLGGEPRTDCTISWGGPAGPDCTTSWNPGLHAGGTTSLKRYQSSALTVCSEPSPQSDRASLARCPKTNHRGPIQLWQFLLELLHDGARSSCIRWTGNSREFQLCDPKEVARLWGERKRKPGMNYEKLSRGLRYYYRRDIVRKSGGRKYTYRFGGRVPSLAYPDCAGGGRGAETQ
Summary of the method: as §1

[8] = molecular target: T5, ELF3 (Homo sapiens, UniProt P78545 1-371); conditions: protein: recombinant; tags: N-terminal GST; dsDNA, one strand shown
T5 sequence: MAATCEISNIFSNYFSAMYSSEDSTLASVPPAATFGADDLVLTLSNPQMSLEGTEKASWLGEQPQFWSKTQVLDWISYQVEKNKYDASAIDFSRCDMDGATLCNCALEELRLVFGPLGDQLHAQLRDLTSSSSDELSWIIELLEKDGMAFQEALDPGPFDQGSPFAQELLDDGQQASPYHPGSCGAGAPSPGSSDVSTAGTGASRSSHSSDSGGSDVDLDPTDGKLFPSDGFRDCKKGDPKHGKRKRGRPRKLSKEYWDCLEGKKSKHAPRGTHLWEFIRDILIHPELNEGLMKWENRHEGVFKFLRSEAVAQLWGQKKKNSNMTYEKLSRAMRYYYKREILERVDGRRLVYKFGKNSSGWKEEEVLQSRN
Summary of the method: as §1

[9] = molecular target: CRX (Homo sapiens, UniProt O43186 1-299); conditions: protein: recombinant; tags: N-terminal GST; dsDNA, one strand shown
Summary of the method: as §1

[10] = molecular target: ETV1 (Homo sapiens, UniProt P50549 1-477); conditions: protein: recombinant; tags: N-terminal GST; dsDNA, one strand shown
Summary of the method: as §1

[11] = molecular target: T6, ERF (Homo sapiens, UniProt P50548 1-548); conditions: protein: recombinant; tags: N-terminal GST; dsDNA, one strand shown
T6 sequence: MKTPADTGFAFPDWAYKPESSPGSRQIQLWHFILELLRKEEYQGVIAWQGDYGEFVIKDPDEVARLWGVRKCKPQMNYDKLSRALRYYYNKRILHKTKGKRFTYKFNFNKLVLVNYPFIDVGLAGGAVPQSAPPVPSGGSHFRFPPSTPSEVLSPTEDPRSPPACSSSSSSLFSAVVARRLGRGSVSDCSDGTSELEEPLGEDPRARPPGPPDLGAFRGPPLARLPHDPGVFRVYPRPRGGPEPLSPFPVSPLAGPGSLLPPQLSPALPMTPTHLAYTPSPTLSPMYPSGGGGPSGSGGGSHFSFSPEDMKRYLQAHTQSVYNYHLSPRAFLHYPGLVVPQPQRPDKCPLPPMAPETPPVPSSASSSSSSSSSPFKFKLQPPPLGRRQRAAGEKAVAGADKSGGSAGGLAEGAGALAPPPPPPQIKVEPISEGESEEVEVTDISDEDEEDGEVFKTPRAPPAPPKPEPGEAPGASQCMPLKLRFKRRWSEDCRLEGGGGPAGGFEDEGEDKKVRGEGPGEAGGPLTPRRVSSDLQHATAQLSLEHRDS
Summary of the method: as §1

[12] = molecular target: T7, ETV3L (Homo sapiens, UniProt Q6ZN32 1-361); conditions: protein: recombinant; tags: N-terminal GST; dsDNA, one strand shown
T7 sequence: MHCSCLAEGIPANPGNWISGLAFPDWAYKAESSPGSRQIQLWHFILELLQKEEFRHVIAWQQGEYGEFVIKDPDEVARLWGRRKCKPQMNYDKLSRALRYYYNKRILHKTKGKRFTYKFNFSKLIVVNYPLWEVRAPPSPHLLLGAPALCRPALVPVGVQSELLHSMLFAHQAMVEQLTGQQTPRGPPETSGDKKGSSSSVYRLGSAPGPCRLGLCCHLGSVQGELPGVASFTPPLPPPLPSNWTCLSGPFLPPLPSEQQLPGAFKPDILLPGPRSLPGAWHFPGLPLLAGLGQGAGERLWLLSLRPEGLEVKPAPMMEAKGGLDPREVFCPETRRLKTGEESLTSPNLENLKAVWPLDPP
Summary of the method: as §1

[13] = molecular target: T8, ETS2 (Homo sapiens, UniProt P15036 1-469); conditions: protein: recombinant; tags: N-terminal GST; dsDNA, one strand shown
T8 sequence: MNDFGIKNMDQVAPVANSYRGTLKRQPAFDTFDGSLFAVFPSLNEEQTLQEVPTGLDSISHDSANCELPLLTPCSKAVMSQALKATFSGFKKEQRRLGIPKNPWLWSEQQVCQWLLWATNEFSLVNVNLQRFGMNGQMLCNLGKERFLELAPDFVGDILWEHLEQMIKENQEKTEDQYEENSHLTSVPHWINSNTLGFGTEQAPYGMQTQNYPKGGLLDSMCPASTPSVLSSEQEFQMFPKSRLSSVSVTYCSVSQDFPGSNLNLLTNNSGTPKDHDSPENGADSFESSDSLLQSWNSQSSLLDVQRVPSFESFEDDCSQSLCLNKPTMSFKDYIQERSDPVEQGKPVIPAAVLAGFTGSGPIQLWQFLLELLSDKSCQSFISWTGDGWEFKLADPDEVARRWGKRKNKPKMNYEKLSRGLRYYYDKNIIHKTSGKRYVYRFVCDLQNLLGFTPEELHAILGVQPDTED
Summary of the method: as §1

[14] = molecular target: T9, SPDEF (Homo sapiens, UniProt O95238 1-335); conditions: protein: recombinant; tags: N-terminal GST; dsDNA, one strand shown
T9 sequence: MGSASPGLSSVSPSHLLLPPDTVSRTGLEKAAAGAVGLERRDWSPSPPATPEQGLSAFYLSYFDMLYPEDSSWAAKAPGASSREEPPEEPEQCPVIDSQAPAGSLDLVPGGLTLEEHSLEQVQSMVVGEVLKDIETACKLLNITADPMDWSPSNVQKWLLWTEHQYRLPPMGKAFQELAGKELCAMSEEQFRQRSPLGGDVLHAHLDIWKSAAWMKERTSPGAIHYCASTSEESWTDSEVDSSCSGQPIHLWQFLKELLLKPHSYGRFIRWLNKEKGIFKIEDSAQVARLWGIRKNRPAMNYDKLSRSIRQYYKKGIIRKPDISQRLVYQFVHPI
Summary of the method: as §1

[15] = molecular target: T10, ETV7 (Homo sapiens, UniProt Q9Y603 1-341); conditions: protein: recombinant; tags: N-terminal GST; dsDNA, one strand shown
T10 sequence: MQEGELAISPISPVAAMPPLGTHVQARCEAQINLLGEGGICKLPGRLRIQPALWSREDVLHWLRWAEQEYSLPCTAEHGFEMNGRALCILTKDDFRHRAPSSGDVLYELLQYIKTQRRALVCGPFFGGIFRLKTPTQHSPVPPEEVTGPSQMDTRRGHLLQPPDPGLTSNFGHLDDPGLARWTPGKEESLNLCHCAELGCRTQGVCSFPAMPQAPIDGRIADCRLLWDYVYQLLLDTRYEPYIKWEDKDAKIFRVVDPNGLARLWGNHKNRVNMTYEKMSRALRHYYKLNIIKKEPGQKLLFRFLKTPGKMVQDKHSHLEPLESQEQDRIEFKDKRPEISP
Summary of the method: as §1

[16] = molecular target: T11, ELF5 (Homo sapiens, UniProt Q9UKW6-2 1-255); conditions: protein: recombinant; tags: N-terminal GST; dsDNA, one strand shown
T11 sequence: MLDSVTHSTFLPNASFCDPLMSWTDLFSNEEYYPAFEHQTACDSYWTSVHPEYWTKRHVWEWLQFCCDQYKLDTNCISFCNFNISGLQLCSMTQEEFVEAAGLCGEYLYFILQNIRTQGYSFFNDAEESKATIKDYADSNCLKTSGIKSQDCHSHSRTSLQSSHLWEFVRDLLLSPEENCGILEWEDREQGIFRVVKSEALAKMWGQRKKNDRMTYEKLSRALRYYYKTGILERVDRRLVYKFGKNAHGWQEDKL
Summary of the method: as §1

[17] = molecular target: T12, ETV3 (Homo sapiens, UniProt P41162-2 1-143); conditions: protein: recombinant; tags: N-terminal GST; dsDNA, one strand shown
T12 sequence: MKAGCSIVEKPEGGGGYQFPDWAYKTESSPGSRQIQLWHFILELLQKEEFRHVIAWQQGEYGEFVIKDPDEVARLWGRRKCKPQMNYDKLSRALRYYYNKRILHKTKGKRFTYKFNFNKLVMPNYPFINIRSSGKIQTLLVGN
Summary of the method: as §1

[18] = molecular target: ETV6 (Homo sapiens, UniProt P41212 1-452); conditions: protein: recombinant; tags: N-terminal GST; dsDNA, one strand shown
Summary of the method: as §1

Chain of ETV5 (P41161 whole entry): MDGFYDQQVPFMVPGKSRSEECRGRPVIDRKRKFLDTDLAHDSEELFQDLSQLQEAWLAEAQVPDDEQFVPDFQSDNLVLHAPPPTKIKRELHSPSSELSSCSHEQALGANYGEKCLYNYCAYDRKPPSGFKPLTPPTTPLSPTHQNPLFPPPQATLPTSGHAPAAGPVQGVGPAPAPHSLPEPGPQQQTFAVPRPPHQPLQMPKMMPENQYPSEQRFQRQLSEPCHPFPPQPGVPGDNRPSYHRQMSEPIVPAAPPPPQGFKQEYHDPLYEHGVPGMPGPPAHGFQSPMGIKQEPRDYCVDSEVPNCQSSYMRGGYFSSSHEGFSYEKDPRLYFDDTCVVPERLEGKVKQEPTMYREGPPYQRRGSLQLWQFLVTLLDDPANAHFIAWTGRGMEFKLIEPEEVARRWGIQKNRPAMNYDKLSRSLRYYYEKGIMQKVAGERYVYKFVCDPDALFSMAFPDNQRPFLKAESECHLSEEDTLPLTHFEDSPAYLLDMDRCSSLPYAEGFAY
Chain of CRX (O43186 whole entry): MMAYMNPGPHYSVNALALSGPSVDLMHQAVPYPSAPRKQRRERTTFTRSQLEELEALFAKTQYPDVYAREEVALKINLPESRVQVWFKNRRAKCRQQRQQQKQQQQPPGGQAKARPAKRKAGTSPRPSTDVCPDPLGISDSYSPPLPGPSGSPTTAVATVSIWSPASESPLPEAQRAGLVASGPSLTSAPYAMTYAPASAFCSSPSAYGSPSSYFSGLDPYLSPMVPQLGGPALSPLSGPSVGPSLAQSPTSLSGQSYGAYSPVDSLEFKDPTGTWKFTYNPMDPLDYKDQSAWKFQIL
Chain of ETV6 (P41212 whole entry): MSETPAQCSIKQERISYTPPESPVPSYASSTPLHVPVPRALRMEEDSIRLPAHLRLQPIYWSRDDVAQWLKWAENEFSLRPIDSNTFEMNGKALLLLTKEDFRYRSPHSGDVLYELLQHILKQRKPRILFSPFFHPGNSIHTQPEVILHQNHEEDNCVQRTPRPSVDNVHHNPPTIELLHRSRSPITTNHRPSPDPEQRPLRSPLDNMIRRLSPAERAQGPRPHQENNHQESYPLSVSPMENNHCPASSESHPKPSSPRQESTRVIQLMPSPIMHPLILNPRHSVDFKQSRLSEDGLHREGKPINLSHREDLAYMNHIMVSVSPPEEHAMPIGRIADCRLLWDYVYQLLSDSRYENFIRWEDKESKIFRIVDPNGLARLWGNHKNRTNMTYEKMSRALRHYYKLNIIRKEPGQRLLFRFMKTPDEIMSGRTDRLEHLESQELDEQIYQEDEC
Chain of ETV1 (P50549 whole entry): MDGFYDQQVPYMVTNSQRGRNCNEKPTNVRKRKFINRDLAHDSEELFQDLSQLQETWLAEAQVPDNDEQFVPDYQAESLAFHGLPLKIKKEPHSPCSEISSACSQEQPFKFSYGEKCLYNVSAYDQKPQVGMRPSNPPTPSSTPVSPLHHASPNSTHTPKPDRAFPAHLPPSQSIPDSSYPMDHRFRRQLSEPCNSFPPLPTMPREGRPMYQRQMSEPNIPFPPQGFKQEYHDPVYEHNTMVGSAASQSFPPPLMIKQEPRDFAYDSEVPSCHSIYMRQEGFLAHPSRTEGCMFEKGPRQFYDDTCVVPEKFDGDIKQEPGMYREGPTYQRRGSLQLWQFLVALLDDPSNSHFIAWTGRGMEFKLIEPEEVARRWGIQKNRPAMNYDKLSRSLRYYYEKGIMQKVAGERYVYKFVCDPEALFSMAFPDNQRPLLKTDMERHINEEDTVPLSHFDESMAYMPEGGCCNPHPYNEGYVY
Chain of ELF4 (Q99607 whole entry): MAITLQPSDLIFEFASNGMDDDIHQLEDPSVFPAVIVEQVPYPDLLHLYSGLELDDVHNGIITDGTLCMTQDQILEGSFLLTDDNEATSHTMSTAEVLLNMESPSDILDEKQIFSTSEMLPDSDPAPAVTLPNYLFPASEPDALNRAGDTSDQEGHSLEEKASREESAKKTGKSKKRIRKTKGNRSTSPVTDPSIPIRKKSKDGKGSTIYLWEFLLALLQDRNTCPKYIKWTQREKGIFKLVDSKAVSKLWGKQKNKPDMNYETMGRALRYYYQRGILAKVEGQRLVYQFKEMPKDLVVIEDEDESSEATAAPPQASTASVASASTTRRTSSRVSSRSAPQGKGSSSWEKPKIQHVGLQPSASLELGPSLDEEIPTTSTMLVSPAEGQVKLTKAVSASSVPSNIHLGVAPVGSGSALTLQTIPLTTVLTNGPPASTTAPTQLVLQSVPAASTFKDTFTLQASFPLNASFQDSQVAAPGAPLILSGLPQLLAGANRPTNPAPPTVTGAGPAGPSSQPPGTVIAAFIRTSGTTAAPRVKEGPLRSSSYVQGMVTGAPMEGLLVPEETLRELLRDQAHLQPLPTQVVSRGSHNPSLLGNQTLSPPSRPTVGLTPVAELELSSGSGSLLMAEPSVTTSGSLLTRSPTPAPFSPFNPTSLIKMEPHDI
Chain of HSF1 (Q00613 whole entry): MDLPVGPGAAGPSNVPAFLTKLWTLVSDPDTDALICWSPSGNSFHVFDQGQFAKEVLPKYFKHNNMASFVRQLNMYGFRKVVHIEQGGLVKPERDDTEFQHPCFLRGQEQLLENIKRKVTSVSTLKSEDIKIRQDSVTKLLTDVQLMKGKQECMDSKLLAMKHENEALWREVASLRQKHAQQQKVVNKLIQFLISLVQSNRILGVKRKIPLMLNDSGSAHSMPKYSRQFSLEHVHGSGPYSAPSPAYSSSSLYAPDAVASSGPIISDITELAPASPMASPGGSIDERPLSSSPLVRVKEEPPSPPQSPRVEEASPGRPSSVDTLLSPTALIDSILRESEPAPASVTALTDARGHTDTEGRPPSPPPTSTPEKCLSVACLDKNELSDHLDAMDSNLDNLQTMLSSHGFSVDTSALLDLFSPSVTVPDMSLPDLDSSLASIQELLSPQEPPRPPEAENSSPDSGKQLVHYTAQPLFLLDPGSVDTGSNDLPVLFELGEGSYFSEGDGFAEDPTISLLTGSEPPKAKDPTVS

With TGACTT the binding signal [1] was 1.59 fold enrichment (6-mer frequency, TF over GST control), the binding signal [2] was 1.52 fold enrichment (6-mer frequency, TF over GST control) and the binding signal [3] was 1.15 fold enrichment (6-mer frequency, TF over GST control). The binding signal [4] was 1.37 fold enrichment (6-mer frequency, TF over GST control), the binding signal [5] was 1.45 fold enrichment (6-mer frequency, TF over GST control) and the binding signal [6] was 1.4 fold enrichment (6-mer frequency, TF over GST control). The binding signal [7] was 1.44 fold enrichment (6-mer frequency, TF over GST control), the binding signal [8] was 1.55 fold enrichment (6-mer frequency, TF over GST control) and the binding signal [9] was 1.29 fold enrichment (6-mer frequency, TF over GST control). For the same sequence, the binding signal [10] was 1.47 fold enrichment (6-mer frequency, TF over GST control), the binding signal [11] was 1.45 fold enrichment (6-mer frequency, TF over GST control) and the binding signal [12] was 1.4 fold enrichment (6-mer frequency, TF over GST control). For the same sequence, the binding signal [13] was 1.53 fold enrichment (6-mer frequency, TF over GST control), the binding signal [14] was 1.24 fold enrichment (6-mer frequency, TF over GST control) and the binding signal [15] was 1.48 fold enrichment (6-mer frequency, TF over GST control). The binding signal [16] was 1.56 fold enrichment (6-mer frequency, TF over GST control), the binding signal [17] was 1.46 fold enrichment (6-mer frequency, TF over GST control) and the binding signal [18] was 1.39 fold enrichment (6-mer frequency, TF over GST control).
